# Several values for one entry are separate records, joined by “and”; a condition that tells them apart may be missing. Identical values can stand only once. Records with an inconclusive call do not appear. A call without a number means that no potency is given here. Where a structure was tested more than once in an assay, its records may differ in their call. Activity calls are given as the source filed them. Unless noted, calls come from the whole dose curve; as a rule, active = well fitted curve in the direction sought with a large enough effect in the repeat runs; inconclusive = weak or mixed curves; inactive = no such curve, though single readings can be large; an effect the other way counts as inactive or inconclusive.
# How the values were obtained:
# [1] = Caspase-3/7 induction in HepG2 cells by small molecules, qHTS cell viability counter screen (AID 1346981); note: series mostly up to about 92 µM; nearly all actives have a fitted effect of over 30% in size
# Procedure, shortened: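 After a 5-hr attachment period at 37 C and 5% CO2, wild-type HepG2 cells received compounds in DMSO. Sixteen hours later CellTiter-Fluor was dispensed and the fluorescent signal quantified after a further hour.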
# [2] = biological target: Nuclear receptor subfamily 1 group I member 2 (Homo sapiens) (UniProt O75469); test: Human pregnane X receptor (PXR) small molecule agonists, qHTS assay (AID 1346982); note: nearly all actives have a fitted effect of over 35% in size; note: potency is the fitted concentration of half-maximal effect
# Procedure, shortened: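 Tox21 qHTS; PXR-Luc HepG2; compounds pinned from DMSO; 24 hr, 37 C; ONE-Glo luciferase detection, 30 min room temperature.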
# [3] = biological target: Acetylcholinesterase (Homo sapiens) (UniProt P22303); test: Acetylcholinesterase (AChE) small molecule antagonists: colormetric cell-based qHTS assay (AID 1347395; calls by dose curve; note: nearly all actives have a fitted effect of over 30% in size; note: potency is the fitted concentration of half-maximal effect)
# Procedure, shortened: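 SH-SY5Y cells attached overnight, exposed to compound 30 min at 37 C, then given DTNB/acetylthiocholine; after 90 min at 37 C, colorimetric thiocholine read gives cellular AChE activity.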
# [4] = biological target: Acetylcholinesterase (Homo sapiens) (UniProt P22303); test: Acetylcholinesterase (AChE) small molecule antagonists: enzyme-based qHTS assay (AID 1347397; calls by dose curve; note: nearly all actives have a fitted effect of over 55% in size); details: Potency: AChE enzyme activity inhibition
# Procedure, shortened: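 Colorimetric DTNB read-out of thiocholine released from acetylthiocholine by recombinant human AChE (50 mU/mL as dispensed). Compounds were preincubated 30 min at RT before substrate/DTNB addition, with a 10 min RT reaction.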
# [5] = biological target: Acetylcholinesterase (Homo sapiens) (UniProt P22303); test: Acetylcholinesterase (AChE) small molecule antagonists: enzyme-based qHTS assay with human liver microsomes (AID 1347399; calls by dose curve; note: nearly all actives have a fitted effect of over 60% in size); details: Potency: qHTS inhibition
# Procedure, shortened: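 Recombinant human AChE (50 mU/mL in the enzyme mix) and human liver microsomes (0.25 mg/mL final) were preincubated with compound and NADPH (0.25 mg/mL final) for 30 min at 37 C. Acetylthiocholine/DTNB was then added; thiocholine was read colorimetrically after 10 min at room temperature.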
# [6] = biological target: Cytochrome P450 2D6 (Homo sapiens) (UniProt P10635); test: Cytochrome P450 Family 2 Subfamily D Member 6 (CYP2D6) small molecule antagonists: luciferase reporter qHTS assay (AID 1671196); note: nearly all actives have a fitted effect of over 50% in size; note: potency is the fitted concentration of half-maximal effect
# Procedure, shortened: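 Room-temperature luminescent CYP2D6 activity assay: compound preincubated 10 min with enzyme–substrate mix, NADPH-initiated reaction 1 h, detection reagent 20 min before reading.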
# [7] = biological target: Cytochrome P450 2C19 (Homo sapiens) (UniProt P33261); test: Cytochrome P450 Family 2 Subfamily C Member 19 (CYP2C19) small molecule antagonists: luciferase reporter qHTS assay (AID 1671197); note: nearly all actives have a fitted effect of over 65% in size; note: potency is the fitted concentration of half-maximal effect
# Procedure, shortened: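 Compounds were tested on CYP2C19 activity via proluciferin conversion to luciferin. The 37C, 1 h reaction followed NADPH addition; detection reagent stopped it.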
# [8] = biological target: Cytochrome P450 2C9 (Homo sapiens) (UniProt P11712); test: Cytochrome P450 Family 2 Subfamily C Member 9 (CYP2C9) small molecule antagonists: luciferase reporter qHTS assay (AID 1671198); note: nearly all actives have a fitted effect of over 50% in size; note: potency is the fitted concentration of half-maximal effect
# Procedure, shortened: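 P450-Glo proluciferin substrate with CYP2C9 enzyme; 10 min RT preincubation, then NADPH regeneration 1 h at 37C; luciferin detection reagent 20 min RT, luminescence in relative luminescence units.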
# [9] = biological target: Cytochrome P450 1A2 (Homo sapiens) (UniProt P05177); test: Cytochrome P450 Family 1 Subfamily A Member 2 (CYP1A2) small molecule antagonists: luciferase reporter qHTS assay (AID 1671199); note: nearly all actives have a fitted effect of over 50% in size; note: potency is the fitted concentration of half-maximal effect
# Procedure, shortened: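 Room-temperature CYP1A2 reaction with proluciferin substrate: compounds added from DMSO, 10 min preincubation, NADPH regeneration for 1 h. Luciferin detection reagent then added; luminescence recorded as RLU.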
# [10] = biological target: Voltage-gated inwardly rectifying potassium channel KCNH2 (Homo sapiens) (UniProt Q12809); test: Human Ether-a-go-go-Related Gene (hERG) channel small molecule antagonists: fluorescence cell-based qHTS assay (AID 1671200);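 note: hERG-expressing U2OS cells given a thallium stimulus after FluxOR II dye loading; series mostly up to about 77 µM; nearly all actives have a fitted effect of over 50% in size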
# Procedure, shortened: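 hERG-U2OS cells plated overnight at 37 C, loaded with FluxOR II dye 1 h at RT in dark; after 10 min, thallium stimulus added. Fluorescence (480/540 nm) read kinetically for 2 min at 1 s intervals.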
# [11] = biological target: Cytochrome P450 3A4 (Homo sapiens) (UniProt P08684); test: Cytochrome P450 Family 3 Subfamily A Member 4 (CYP3A4) small molecule antagonists: luciferase reporter qHTS assay (AID 1671201)
# Procedure, shortened: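 P450-Glo CYP3A4 luminescent assay: compounds preincubated 10 min at room temperature with enzyme and proluciferin substrate, NADPH regeneration added, 1 h room-temperature reaction, stopped with luciferin detection reagent; luminescence read after 20 min. Ketoconazole positive control.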
# [12] = biological target: Nuclear receptor subfamily 1 group I member 2 (Rattus norvegicus) (UniProt Q9R1A7); test: Rat pregnane X receptor (rPXR) activation by small molecules, qHTS assay (AID 1346983); details: rPXR luciferase reporter cells, One-Glo luminescence, 24 h; stronger effect = higher value; note: nearly all actives have a fitted effect of over 20% in size
# Procedure, shortened: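 Cell-based rPXR activation assay: rPXR cells, 2,000 per well, rested 5hr at 37 C, then exposed to compounds in DMSO for 24 hr at 37 C. Luciferase activity read by One-Glo luminescence after 30 min at room temperature.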
# [13] = biological target: Nuclear receptor subfamily 1 group I member 2 (Homo sapiens) (UniProt O75469); test: CYP3A4 induction through human pregnane X receptor (PXR) by small molecules, qHTS assay (AID 1346984); note: nearly all actives have a fitted effect of over 40% in size
# Procedure, shortened: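 Cells (DPX-2; HepG2 with PXR element plus CYP3A4-promoter luciferase) settled 5hr, then were treated 24hr at 37C. A 3hr, 3uM-final Luciferin-IPA step preceded luminescence measurement with One-Glo.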
# [14] = biological target: Nuclear receptor subfamily 1 group I member 2 (Homo sapiens) (UniProt O75469); test: Human pregnane X receptor (PXR) activation by small molecules, qHTS assay (AID 1346985); note: nearly all actives have a fitted effect of over 40% in size
# Procedure, shortened: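 DPX-2 cells (HepG2 co-transfected with a PXR response element and a CYP3A4-promoter luciferase construct) were seeded at 2,000 per well, rested 5 hr at 37C, then exposed to DMSO-dissolved compounds for 24 hr. Activation was read as luciferase luminescence.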
# [15] = biological target: Acetylcholinesterase (Homo sapiens) (UniProt P22303); test: Acetylcholinesterase (AChE) small molecule antagonists: fluorescence cell-based qHTS assay (AID 1347398; calls by dose curve; note: nearly all actives have a fitted effect of over 50% in size); details: Potency: AChE activity
# Procedure, shortened: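 SH-SY5Y, 2,000 cells/well, attached overnight; cmpd 30 min 37 C; acetylthiocholine/Thiolite Green cocktail 40 min RT; fluorescence Ex/Em 490/520 nm.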
# Voltage-gated inwardly rectifying potassium channel KCNH2 (Homo sapiens), sequence (Q12809 whole entry, looked up): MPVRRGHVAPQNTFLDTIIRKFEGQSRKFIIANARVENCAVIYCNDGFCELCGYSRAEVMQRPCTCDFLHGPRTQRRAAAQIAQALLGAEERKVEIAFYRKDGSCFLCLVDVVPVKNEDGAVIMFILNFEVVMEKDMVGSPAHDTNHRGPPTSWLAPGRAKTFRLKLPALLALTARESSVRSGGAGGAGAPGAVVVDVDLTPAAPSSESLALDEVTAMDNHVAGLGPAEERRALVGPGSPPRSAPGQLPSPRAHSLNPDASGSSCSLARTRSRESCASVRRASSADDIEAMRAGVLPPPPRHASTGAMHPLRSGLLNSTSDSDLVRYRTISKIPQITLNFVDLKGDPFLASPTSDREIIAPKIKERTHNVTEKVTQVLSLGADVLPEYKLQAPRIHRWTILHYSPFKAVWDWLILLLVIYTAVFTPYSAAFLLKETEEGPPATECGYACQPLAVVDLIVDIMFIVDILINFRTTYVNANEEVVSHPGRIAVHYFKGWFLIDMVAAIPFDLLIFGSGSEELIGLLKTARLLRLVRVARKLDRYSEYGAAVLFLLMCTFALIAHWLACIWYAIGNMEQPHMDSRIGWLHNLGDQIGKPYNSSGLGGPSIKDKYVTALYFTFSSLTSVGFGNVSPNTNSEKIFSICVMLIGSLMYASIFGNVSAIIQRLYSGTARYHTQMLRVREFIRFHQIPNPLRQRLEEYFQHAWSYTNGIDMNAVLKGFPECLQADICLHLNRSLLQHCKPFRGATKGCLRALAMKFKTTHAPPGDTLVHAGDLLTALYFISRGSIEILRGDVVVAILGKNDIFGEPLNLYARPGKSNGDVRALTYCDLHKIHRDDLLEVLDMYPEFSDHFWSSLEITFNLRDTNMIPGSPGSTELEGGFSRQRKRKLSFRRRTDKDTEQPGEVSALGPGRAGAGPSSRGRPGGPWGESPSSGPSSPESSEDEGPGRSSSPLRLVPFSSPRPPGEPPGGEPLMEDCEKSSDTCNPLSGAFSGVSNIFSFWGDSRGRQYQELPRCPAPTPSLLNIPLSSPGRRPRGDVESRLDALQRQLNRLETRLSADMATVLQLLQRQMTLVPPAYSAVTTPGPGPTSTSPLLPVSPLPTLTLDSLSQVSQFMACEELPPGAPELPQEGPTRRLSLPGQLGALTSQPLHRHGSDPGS
# Acetylcholinesterase (Homo sapiens), sequence (P22303 whole entry, looked up): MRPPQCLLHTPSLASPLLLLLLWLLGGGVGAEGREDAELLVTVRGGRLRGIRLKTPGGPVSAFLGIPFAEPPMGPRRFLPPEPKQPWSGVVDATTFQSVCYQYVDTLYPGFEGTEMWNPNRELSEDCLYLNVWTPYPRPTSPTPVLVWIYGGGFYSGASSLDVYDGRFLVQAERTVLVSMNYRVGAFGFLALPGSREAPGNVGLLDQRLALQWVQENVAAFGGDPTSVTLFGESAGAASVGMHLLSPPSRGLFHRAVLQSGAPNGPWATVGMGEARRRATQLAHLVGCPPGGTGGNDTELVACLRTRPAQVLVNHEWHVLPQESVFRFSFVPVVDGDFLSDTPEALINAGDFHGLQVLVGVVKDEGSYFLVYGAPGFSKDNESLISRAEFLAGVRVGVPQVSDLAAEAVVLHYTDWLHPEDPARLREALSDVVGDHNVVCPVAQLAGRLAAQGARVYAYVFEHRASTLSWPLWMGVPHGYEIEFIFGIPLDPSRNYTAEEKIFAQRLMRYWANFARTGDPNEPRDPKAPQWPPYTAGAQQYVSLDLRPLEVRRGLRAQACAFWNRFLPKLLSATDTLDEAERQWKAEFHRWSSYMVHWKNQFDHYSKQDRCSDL
# Nuclear receptor subfamily 1 group I member 2 (Homo sapiens), sequence (O75469 whole entry, looked up): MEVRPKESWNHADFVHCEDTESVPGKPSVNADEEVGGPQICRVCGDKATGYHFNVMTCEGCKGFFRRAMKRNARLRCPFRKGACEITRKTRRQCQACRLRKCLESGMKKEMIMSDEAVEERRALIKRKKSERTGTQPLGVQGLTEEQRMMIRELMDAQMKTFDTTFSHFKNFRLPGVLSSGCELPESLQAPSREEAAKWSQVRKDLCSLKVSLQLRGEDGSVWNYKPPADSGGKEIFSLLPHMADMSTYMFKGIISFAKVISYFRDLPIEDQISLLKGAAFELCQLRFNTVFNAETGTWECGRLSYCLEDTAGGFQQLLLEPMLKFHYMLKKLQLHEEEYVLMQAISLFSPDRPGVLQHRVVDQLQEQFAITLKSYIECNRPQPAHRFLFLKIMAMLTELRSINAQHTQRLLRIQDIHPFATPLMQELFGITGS
# Cytochrome P450 2C19 (Homo sapiens), sequence (P33261 whole entry, looked up): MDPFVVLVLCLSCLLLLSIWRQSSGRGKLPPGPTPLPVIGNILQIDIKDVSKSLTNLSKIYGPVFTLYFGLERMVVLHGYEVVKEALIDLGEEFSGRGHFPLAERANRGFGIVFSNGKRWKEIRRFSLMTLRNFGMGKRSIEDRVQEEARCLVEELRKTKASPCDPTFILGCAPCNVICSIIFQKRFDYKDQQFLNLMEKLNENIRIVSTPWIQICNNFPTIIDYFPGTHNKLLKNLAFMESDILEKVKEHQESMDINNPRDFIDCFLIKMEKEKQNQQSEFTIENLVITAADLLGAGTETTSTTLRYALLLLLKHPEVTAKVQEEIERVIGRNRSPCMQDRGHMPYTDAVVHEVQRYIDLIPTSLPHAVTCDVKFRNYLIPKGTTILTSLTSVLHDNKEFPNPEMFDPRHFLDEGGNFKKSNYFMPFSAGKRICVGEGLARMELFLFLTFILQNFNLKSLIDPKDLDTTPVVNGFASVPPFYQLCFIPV
# Cytochrome P450 2C9 (Homo sapiens), sequence (P11712 whole entry, looked up): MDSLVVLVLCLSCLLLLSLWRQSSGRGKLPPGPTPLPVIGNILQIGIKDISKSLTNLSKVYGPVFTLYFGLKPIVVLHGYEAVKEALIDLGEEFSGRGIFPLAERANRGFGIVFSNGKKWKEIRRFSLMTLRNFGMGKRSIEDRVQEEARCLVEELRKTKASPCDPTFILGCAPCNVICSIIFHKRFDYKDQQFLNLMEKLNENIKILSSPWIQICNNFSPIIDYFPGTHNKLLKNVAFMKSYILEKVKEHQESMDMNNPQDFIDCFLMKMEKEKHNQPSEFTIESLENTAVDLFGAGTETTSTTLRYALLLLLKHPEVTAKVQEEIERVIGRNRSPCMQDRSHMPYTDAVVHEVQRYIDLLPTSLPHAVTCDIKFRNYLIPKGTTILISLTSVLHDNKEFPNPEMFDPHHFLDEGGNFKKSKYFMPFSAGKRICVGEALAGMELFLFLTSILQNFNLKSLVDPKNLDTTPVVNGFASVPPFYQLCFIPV
# Cytochrome P450 3A4 (Homo sapiens), sequence (P08684 whole entry, looked up): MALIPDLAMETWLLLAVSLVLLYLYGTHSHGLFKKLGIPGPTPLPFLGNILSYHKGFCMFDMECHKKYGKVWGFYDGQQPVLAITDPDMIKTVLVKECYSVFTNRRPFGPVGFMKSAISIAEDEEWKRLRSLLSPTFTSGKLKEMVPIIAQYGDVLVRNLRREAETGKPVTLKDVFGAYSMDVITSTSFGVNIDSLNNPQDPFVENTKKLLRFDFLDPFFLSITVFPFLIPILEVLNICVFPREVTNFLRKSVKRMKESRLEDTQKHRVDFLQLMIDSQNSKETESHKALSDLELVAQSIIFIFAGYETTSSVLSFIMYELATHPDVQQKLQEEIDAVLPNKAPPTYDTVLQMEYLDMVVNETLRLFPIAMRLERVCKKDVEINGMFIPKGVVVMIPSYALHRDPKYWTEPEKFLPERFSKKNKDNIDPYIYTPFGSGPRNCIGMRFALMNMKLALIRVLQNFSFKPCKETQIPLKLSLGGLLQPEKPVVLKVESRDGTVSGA
# Cytochrome P450 2D6 (Homo sapiens), sequence (P10635 whole entry, looked up): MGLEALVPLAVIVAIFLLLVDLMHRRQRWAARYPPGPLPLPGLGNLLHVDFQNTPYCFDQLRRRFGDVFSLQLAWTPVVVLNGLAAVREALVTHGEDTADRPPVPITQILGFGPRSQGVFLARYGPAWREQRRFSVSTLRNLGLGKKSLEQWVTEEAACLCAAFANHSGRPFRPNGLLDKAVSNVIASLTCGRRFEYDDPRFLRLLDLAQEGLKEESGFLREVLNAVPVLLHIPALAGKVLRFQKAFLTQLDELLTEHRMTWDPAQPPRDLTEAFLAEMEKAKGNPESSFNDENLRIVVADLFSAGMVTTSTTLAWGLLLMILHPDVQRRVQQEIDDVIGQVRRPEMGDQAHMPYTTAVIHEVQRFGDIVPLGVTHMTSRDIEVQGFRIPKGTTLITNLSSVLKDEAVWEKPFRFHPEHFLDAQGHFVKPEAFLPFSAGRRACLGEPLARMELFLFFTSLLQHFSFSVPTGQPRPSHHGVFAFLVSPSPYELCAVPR
# Cytochrome P450 1A2 (Homo sapiens), sequence (P05177 whole entry, looked up): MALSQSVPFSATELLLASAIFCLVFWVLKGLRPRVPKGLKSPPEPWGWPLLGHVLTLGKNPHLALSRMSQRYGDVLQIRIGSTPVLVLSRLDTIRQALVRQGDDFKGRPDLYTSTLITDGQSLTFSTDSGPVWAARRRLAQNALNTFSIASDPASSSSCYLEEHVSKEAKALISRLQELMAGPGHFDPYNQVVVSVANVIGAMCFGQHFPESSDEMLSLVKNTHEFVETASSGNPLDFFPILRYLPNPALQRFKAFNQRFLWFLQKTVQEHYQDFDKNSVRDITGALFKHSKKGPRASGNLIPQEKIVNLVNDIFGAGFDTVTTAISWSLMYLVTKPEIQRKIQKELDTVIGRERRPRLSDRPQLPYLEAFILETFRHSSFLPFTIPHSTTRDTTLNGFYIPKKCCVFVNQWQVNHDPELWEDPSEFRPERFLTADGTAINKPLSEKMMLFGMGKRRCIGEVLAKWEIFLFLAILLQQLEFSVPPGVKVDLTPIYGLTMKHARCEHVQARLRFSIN
SMILES,Potency [1],Potency [2],Potency [3],Potency [4],Potency [5],Potency [6],Potency [7],Potency [8],Potency [9],Potency [10],Potency [11],max activation [12],outcome [13],Potency [14],Potency [15]
CC(C#N)CCC#N (centres undefined),inactive,inactive,inactive,inactive,inactive,inactive,inactive,inactive,inactive,inactive,inactive,–,–,–,–
O=[N+]([O-])c1ccccc1,inactive,–,inactive,inactive,inactive,16.4 µM (active) and inactive,inactive,inactive,inactive,inactive,inactive,7.19% (inactive),inactive,inactive,inactive
Nc1c(Cl)c(Cl)nc(C(=O)O)c1Cl,inactive,56.1 µM (active) and inactive,inactive,–,inactive,inactive,inactive and 8.22 µM (active),inactive and 65.3 µM (active),39.5 µM (active) and inactive,inactive,inactive,–,–,–,–
c1ccc(OP(Oc2ccccc2)Oc2ccccc2)cc1,inactive,inactive,inactive,–,inactive,inactive,–,inactive,inactive,inactive,inactive,–,–,–,inactive
c1cc2c3c(cccc3c1)CC2,inactive,inactive,36.5 µM (active) and inactive,–,inactive,inactive,45.9 µM (active) and inactive,inactive,–,inactive,inactive,–,–,–,inactive
CC(C)N1C(=O)c2ccccc2NS1(=O)=O,inactive,inactive,inactive,–,inactive,inactive,–,20 µM (active) and 17.8 µM (active),inactive,inactive,inactive,–,–,–,inactive
CC(Br)C(=O)O (centres undefined),inactive,inactive,inactive,–,inactive,inactive,45.3 µM (active),36 µM (active),inactive,inactive,inactive,–,–,–,inactive
Nc1ccccc1C(=O)O,inactive,–,inactive,–,inactive,63.6 µM (active) and inactive,inactive,inactive,40.1 µM (active) and inactive,inactive,inactive,-2.88% (inactive),inactive,inactive,inactive

# — PubChem BioAssay (Tox21)
